In PubChem BioAssay (NCATS):
Several values for one entry are separate records, joined by “and”; a condition that tells them apart may be missing. Equal entries are not always repeated. Results filed as inconclusive are left out. Entries that show only a call come without a potency. Values without a mark were called inactive. Activity calls are given as the source filed them. The call rests on the fitted dose curve; in most records, active means well fitted curve in the direction sought with a large enough effect; inconclusive means small, poorly fitted or top-dose-only effect, or another doubt; inactive means no such curve, though single readings can be large; an effect the other way counts as inactive or inconclusive.

Key:
[1] = target: Cytochrome P450 3A7 (Homo sapiens) (UniProt P24462); assay: Cytochrome P450 family 3 subfamily A member 7 (CYP3A7) small molecule antagonists: luciferase biochemical qHTS assay (AID 1963596); further: nearly all actives have a fitted effect of over 40% in size; further: potency means the concentration at half of the fitted maximal effect
Outline: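 Compounds were screened in qHTS format for interference with CYP3A7 turnover of a proluciferin substrate. Reactions ran 1 h at room temperature after NADPH regeneration solution was added, then luciferin product was detected by luminescence.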

[2] = Viability qHTS for spleen associated tyrosine kinase inhibitor (SYKi) drug resistant MV4-11 cells (AID 1963824); further: nearly all actives have a fitted effect of over 35% in size; further: potency means the concentration at half of the fitted maximal effect
Outline: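 SYK-inhibitor-resistant MV4-11 AML cells were seeded at 500 per well onto compound and cultured 72 hours (37 °C, 5% CO2). CellTiter-Glo was then added, and after 10 min at room temperature, luminescence gave viability.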

[3] = Quantitative highthroughput screen to assess conditional lethalithy of NOMO1 cells grown in RPMI1640 with untreated serum (RPMI+s) (AID 1963876); further: nearly all actives have a fitted effect of over 35% in size; further: potency means the concentration at half of the fitted maximal effect
Outline: (§1)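 Each medium arm—HPLM with 10% dialyzed FBS, or RPMI1640 with 5 mM glucose and 10% untreated or dialyzed FBS—was screened against an 11-point, 3-fold compound titration for 48 h at 37 °C, with CellTiter-Glo luminescence as endpoint.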

[4] = Quantitative highthroughput screen to assess conditional lethalithy of NOMO1 cells grown in RPMI1640 with dialyzed fetal bovine serum (RPMI+ds) (AID 1963877); further: nearly all actives have a fitted effect of over 30% in size; further: potency means the concentration at half of the fitted maximal effect; on Viability: series mostly up to about 46 µM
Outline: as §1

[5] = Quantitative highthroughput screen to assess conditional lethalithy of NOMO1 cells grown in Human Plasma-Like Medium with dialyzed fetal bovine serum (HPLM+ds) (AID 1963878); further: nearly all actives have a fitted effect of over 35% in size; further: potency means the concentration at half of the fitted maximal effect
Outline: as §1

[6] = Quantitative highthroughput screen to assess conditional lethalithy of SEM cells grown in Human Plasma-Like Medium with dialyzed fetal bovine serum (HPLM+ds) (AID 1963882); further: nearly all actives have a fitted effect of over 35% in size; further: potency means the concentration at half of the fitted maximal effect; on Viability: series mostly up to about 46 µM
Outline: as §1

[7] = Quantitative highthroughput screen to assess conditional lethalithy of SEM cells grown in RPMI1640 with unreated serum (RPMI+s) (AID 1963883); further: nearly all actives have a fitted effect of over 35% in size; further: potency means the concentration at half of the fitted maximal effect
Outline: as §1

[8] = Quantitative highthroughput screen to assess conditional lethalithy of SEM cells grown in RPMI1640 with dialyzed fetal bovine serum (RPMI+ds) (AID 1963884); further: nearly all actives have a fitted effect of over 35% in size; further: potency means the concentration at half of the fitted maximal effect; on Viability: series mostly up to about 46 µM
Outline: as §1

[9] = Cellular viability qHTS for adrenocortical cancer (ACC) cell line SW-13 (AID 1963989); conditions: SW-13 ACC cells viability, CellTiter-Glo, 48 h; activity (max response): stronger effect = lower value; further: nearly all actives have a fitted effect of over 65% in size; further: potency means the concentration at half of the fitted maximal effect;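 on activity (max response): cells grown in serum-free medium with ITS supplement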
Outline: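 IC50 and maximal-response values come from four-parameter logistic fits of titration data. SW-13 cells in serum-free medium received compounds (up to 46 uM final) for 48 h before CellTiter-Glo luminescence.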

[10] = Cellular viability qHTS for adrenocortical cancer (ACC) cell line NCI-H295R (AID 1963990); further: nearly all actives have a fitted effect of over 60% in size; further: potency means the concentration at half of the fitted maximal effect
Outline: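 Adrenocortical carcinoma cells, suspended at 300 000 cells/mL in serum-free DMEM plus ITS, rested overnight before pin transfer of compound. After two days' incubation, ATP-dependent luminescence was recorded and curve-fitted.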

[11] = Quantitative highthroughput screen to assess conditional lethalithy of P12 Ichikawa cells grown in RPMI1640 with dialyzed fetal bovine serum (RPMI+ds) (AID 1963880); conditions: Potency: P12-Ichikawa viability; further: nearly all actives have a fitted effect of over 35% in size; further: potency means the concentration at half of the fitted maximal effect
Outline: as §1

[12] = Quantitative highthroughput screen to assess conditional lethalithy of P12 Ichikawa cells grown in RPMI1640 with untreated serum (RPMI+s) (AID 1963881); conditions: Potency: viability; further: nearly all actives have a fitted effect of over 35% in size; further: potency means the concentration at half of the fitted maximal effect; on Viability: series mostly up to about 46 µM
Outline: as §1

[13] = Quantitative highthroughput screen to assess conditional lethalithy of P12 Ichikawa cells grown in Human Plasma-Like Medium with dialyzed fetal bovine serum (HPLM+ds) (AID 1963879); conditions: Potency: viability
Outline: as §1

Chain of Cytochrome P450 3A7 (Homo sapiens) (P24462 whole entry, looked up): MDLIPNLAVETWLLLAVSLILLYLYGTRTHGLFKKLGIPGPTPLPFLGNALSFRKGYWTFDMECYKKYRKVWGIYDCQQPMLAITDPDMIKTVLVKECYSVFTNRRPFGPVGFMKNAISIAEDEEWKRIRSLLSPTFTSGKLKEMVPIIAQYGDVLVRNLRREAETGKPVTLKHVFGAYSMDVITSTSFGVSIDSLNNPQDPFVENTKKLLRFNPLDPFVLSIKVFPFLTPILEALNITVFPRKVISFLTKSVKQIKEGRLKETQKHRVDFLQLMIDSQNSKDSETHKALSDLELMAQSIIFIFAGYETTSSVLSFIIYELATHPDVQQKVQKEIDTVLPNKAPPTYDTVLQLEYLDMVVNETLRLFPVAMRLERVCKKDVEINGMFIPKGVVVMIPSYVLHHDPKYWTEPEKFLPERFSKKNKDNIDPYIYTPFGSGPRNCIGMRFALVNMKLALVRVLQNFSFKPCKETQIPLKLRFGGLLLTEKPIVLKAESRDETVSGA

**Q.** With `Clc1ccc2c(c1)C1=NCCN1c1c(-c3noc(C4CC4)n3)ncn1-2` as the compound, how does the Potency [1] read?
**A.** inactive

**Q.** What about the Potency [2] of the same compound?
**A.** inactive

**Q.** For `CC1(C)CC(=O)c2c(C(F)(F)F)nn(-c3ccc(C(N)=O)c(NC4CCC(OC(=O)CN)CC4)c3)c2C1` (stereo not drawn), which Potency [1] is on record?
**A.** 15.1 µM (active)

**Q.** What about the Potency [2] of the same compound?
**A.** 51.7 nM (active) and 37.2 nM (active)

**Q.** What about the Potency [3] of the same compound?
**A.** 0.372 µM (active)

**Q.** What about the Potency [4] of the same compound?
**A.** 0.296 µM (active)

**Q.** And the Potency [5]?
**A.** 0.332 µM (active)

**Q.** And the Potency [6]?
**A.** 0.264 µM (active)

**Q.** What about the Potency [7] of the same compound?
**A.** 0.264 µM (active)

**Q.** What about the Potency [8] of the same compound?
**A.** 0.296 µM (active)

**Q.** And the Potency [9]?
**A.** 0.282 µM (active)

**Q.** And the Potency [10]?
**A.** 501 nM (active)

**Q.** Which results are given for `Cn1cnc([N+](=O)[O-])c1Sc1ncnc2nc[nH]c12`?
**A.** Potency [1]: inactive; Potency [2]: 2.15 µM (active) and 2.35 µM (active); Potency [3]: 6.62 µM (active); Potency [4]: 5.26 µM (active); Potency [5]: 2.64 µM (active); Potency [11]: 5.9 µM (active); Potency [10]: 3.98 µM (active) and 8.2 µM (active) and 5.62 µM (active)

**Q.** Which Potency [1] does the source give for `CS(=O)c1ccc(-c2nc(-c3ccc(F)cc3)c(-c3ccncc3)[nH]2)cc1` (stereo not drawn) here?
**A.** inactive

**Q.** And the Potency [2]?
**A.** 20.6 µM (active)

**Q.** What about the Potency [3] of the same compound?
**A.** 6.79 µM (active)

**Q.** What about the Potency [4] of the same compound?
**A.** 6.79 µM (active)

**Q.** And the Potency [5]?
**A.** 6.05 µM (active)

**Q.** What about the Potency [11] of the same compound?
**A.** 8.55 µM (active)

**Q.** And the Potency [12]?
**A.** 7.62 µM (active)

**Q.** And the Potency [6]?
**A.** 7.62 µM (active)

**Q.** And the Potency [7]?
**A.** 2.41 µM (active)

**Q.** What about the Potency [8] of the same compound?
**A.** 5.4 µM (active)

**Q.** And the Potency [10]?
**A.** inactive

**Q.** Which Potency [1] does the source give for `CCCN[C@H]1CCc2nc(N)sc2C1` here?
**A.** inactive

**Q.** What about the Potency [2] of the same compound?
**A.** 4.17 µM (active)

**Q.** What about the Potency [3] of the same compound?
**A.** inactive

**Q.** And the Potency [4]?
**A.** inactive

**Q.** And the Potency [5]?
**A.** inactive

**Q.** And the Potency [13]?
**A.** inactive

**Q.** What about the Potency [12] of the same compound?
**A.** inactive

**Q.** What about the Potency [6] of the same compound?
**A.** inactive

**Q.** What about the Potency [7] of the same compound?
**A.** inactive

**Q.** And the Potency [8]?
**A.** inactive

**Q.** And the Potency [10]?
**A.** inactive

**Q.** Which Potency [1] does the source give for `C[C@H]1O[C@@H](O[C@H]2CC[C@@]3(C)[C@H](CC[C@@H]4[C@@H]3C[C@@H](O)[C@]3(C)[C@@H](C5=CC(=O)OC5)CC[C@]43O)C2)C[C@H](O)[C@@H]1O[C@H]1C[C@H](O)[C@H](O[C@H]2C[C@H](O)[C@H](O[C@@H]3O[C@H](CO)[C@@H](O)[C@H](O)[C@H]3O)[C@@H](C)O2)[C@@H](C)O1` here?
**A.** inactive

**Q.** And the Potency [2]?
**A.** 0.133 µM (active)

**Q.** Which Potency [1] does the source give for `CN(C)S(=O)(=O)c1ccc(NC(=S)N2CCC(C(O)(c3ccccc3)c3ccccc3)CC2)cc1` here?
**A.** inactive

**Q.** And the Potency [2]?
**A.** 18.4 µM (active)

**Q.** What does the source list for `COC(=O)c1ccc2c(c1)nc(NC(=O)c1ccccc1)n2CCCc1ccccc1`?
**A.** Potency [1]: inactive; Potency [2]: inactive

**Q.** With `COc1cc(C(=O)NC2CCN(C)CC2)ccc1Nc1ncc2c(n1)N(C1CCCC1)CC(F)(F)C(=O)N2C` as the compound, how does the Potency [1] read?
**A.** inactive

**Q.** What about the Potency [2] of the same compound?
**A.** 0.0103 µM (active)

**Q.** Which Potency [1] does the source give for `Cc1cc2sc(NC(=O)Cc3ccccc3)nc2cc1Cl` here?
**A.** inactive

**Q.** And the Potency [2]?
**A.** inactive

**Q.** For `COc1cc2c(cc1OC)CN(CCc1ccc(NC(=O)c3cc(OC)c(OC)cc3NC(=O)c3cnc4ccccc4c3)cc1)CC2`, which Potency [1] is on record?
**A.** inactive

**Q.** And the Potency [2]?
**A.** inactive

**Q.** And the Potency [3]?
**A.** inactive

**Q.** And the Potency [4]?
**A.** inactive

**Q.** And the Potency [5]?
**A.** inactive

**Q.** And the activity (max response) [9]?
**A.** -4.36%

**Q.** What about the Potency [10] of the same compound?
**A.** inactive

**Q.** Which Potency [1] does the source give for `c1ccc(C(OC2CCN(CCCc3nn[nH]n3)CC2)c2ccccc2)cc1` here?
**A.** inactive

**Q.** What about the Potency [2] of the same compound?
**A.** inactive

**Q.** Which Potency [1] does the source give for `O=C(O)c1cccnc1` here?
**A.** inactive

**Q.** What about the Potency [2] of the same compound?
**A.** inactive

**Q.** What about the Potency [3] of the same compound?
**A.** 8.33 µM (active)

**Q.** What about the Potency [4] of the same compound?
**A.** 5.26 µM (active)

**Q.** What about the Potency [5] of the same compound?
**A.** 3.72 µM (active)

**Q.** And the Potency [11]?
**A.** 10.5 µM (active)

**Q.** What about the Potency [6] of the same compound?
**A.** 1.18 µM (active)

**Q.** And the Potency [7]?
**A.** 2.96 µM (active)

**Q.** And the Potency [8]?
**A.** 2.96 µM (active)

**Q.** What about the activity (max response) [9] of the same compound?
**A.** -4.23% and 5.29%

**Q.** And the Potency [10]?
**A.** inactive

**Q.** For `Cn1c(=O)n(-c2ccc(C(C)(C)C#N)cc2)c2c3cc(C#Cc4cccnc4)ccc3ncc21`, which Potency [1] is on record?
**A.** inactive

**Q.** What about the Potency [2] of the same compound?
**A.** 0.0447 µM (active)

**Q.** Which Potency [1] does the source give for `CC(C)c1noc(N2CCC(COc3ccc(-c4ccc(S(C)(=O)=O)cc4)nc3)CC2)n1` here?
**A.** inactive

**Q.** And the Potency [2]?
**A.** 5.25 µM (active)

**Q.** What about the Potency [3] of the same compound?
**A.** inactive

**Q.** And the Potency [4]?
**A.** inactive

**Q.** And the Potency [5]?
**A.** inactive

**Q.** What about the Potency [13] of the same compound?
**A.** inactive

**Q.** What about the Potency [11] of the same compound?
**A.** inactive

**Q.** And the Potency [12]?
**A.** inactive

**Q.** And the Potency [6]?
**A.** inactive

**Q.** What about the activity (max response) [9] of the same compound?
**A.** -1.34%

**Q.** What about the Potency [10] of the same compound?
**A.** inactive

**Q.** Which results are given for `O=C(O)CNC(=O)c1ccccc1I`?
**A.** Potency [1]: inactive; Potency [2]: inactive

**Q.** With `CCCNC(=O)Nc1ccc(Oc2ncnc3cc(OC)c(OC)cc23)cc1Cl` as the compound, how does the Potency [1] read?
**A.** inactive

**Q.** And the Potency [2]?
**A.** 0.517 µM (active)

**Q.** What about the Potency [3] of the same compound?
**A.** inactive

**Q.** And the Potency [4]?
**A.** inactive

**Q.** What about the Potency [5] of the same compound?
**A.** inactive

**Q.** What about the Potency [13] of the same compound?
**A.** inactive

**Q.** What about the Potency [11] of the same compound?
**A.** inactive

**Q.** And the Potency [12]?
**A.** inactive

**Q.** And the activity (max response) [9]?
**A.** -6.45%

**Q.** And the Potency [10]?
**A.** inactive

**Q.** What does the source list for `CCCc1nc(C(C)(C)O)c(C(=O)O)n1Cc1ccc(-c2ccccc2-c2nn[nH]n2)cc1`?
**A.** Potency [1]: inactive; Potency [2]: inactive; Potency [3]: inactive; Potency [4]: inactive; Potency [5]: inactive; Potency [13]: inactive; Potency [11]: inactive; Potency [12]: inactive; Potency [6]: inactive; Potency [7]: inactive; Potency [8]: inactive; activity (max response) [9]: 8.92%; Potency [10]: inactive

**Q.** With `CN1CCc2nc(C(=O)N[C@@H]3C[C@@H](C(=O)N(C)C)CC[C@@H]3NC(=O)C(=O)Nc3ccc(Cl)cn3)sc2C1` as the compound, how does the Potency [1] read?
**A.** inactive

**Q.** What about the Potency [2] of the same compound?
**A.** inactive

**Q.** Which Potency [1] does the source give for `CN1CCN(C(=O)CN[C@@H]2C[C@H]2c2ccc(OCc3ccccc3)cc2)CC1` here?
**A.** inactive

**Q.** What about the Potency [2] of the same compound?
**A.** 25.9 µM (active)
